Data taken from the supplement of paper PMC9694430.

tested on: LOC_OS01G10900-cb004; experiment: thermal shift delta Tm vs DMSO control; higher = stronger stabilization (binding); conditions: 12.5 µM; protein concentration 2 µM
How it was run: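 Rice kinase domain constructs, made in E. coli and purified, were placed in 96-well plates at 2 μM in 19.5 μl of 100 mM potassium phosphate pH 7.5, 150 mM NaCl, 10% glycerol and 5 × SYPRO Orange, with compound in DMSO. A temperature ramp from 25°C to 95°C at 0.05°C/s was used for differential scanning fluorimetry. The melting temperature shift is a triplicate mean compared with DMSO-only protein, derived from Boltzmann fits.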
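Note: purified Escherichia coli-expressed rice kinase domain construct.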

Row | Compound | thermal shift delta Tm [°C]
1 | COc1cc(N2CCN(C)CC2)ccc1Nc1nccc(-c2cn(C)c3cnccc23)n1 | 1.77
2 | CN1CCN(c2nc(C3=C(c4c[nH]c5ccccc45)C(=O)NC3=O)c3ccccc3n2)CC1 [Sotrastaurin] | 0.77
3 | CCN(CC)CCCC(C)Nc1nc(C)cc(Nc2ccc3nc(C)cc(N)c3c2)n1 (stereo not drawn) | -0.35
4 | CN(C)C[C@@H]1CCn2cc(c3ccccc32)C2=C(C(=O)NC2=O)c2cn(c3ccccc23)CCO1 | 0.95
5 | CCn1c2ccccc2c2cc(Nc3ccnc(NCCCN4CCOCC4)n3)ccc21 | 0.59
6 | O=C1NCCc2[nH]c(-c3ccncc3)cc21 | 0.12
7 | Oc1cc(O)cc(/C=C/c2ccc(O)c(O)c2)c1 [Piceatannol] | 0.74
8 | CC(C)(C#N)c1ccc(N2C(=O)OCc3cnc4ccc(-c5cnc6ccccc6c5)cc4c32)cc1 | 0.21
9 | N#CCNC(=O)c1ccc(-c2ccnc(Nc3ccc(N4CCOCC4)cc3)n2)cc1 [Momelotinib (CYT387)] | 1.02
10 | Cc1cc(C(=O)Nc2nc3cccc(Cl)c3n2[C@@H]2CCCCN(C(=O)/C=C/CN(C)C)C2)ccn1 [Nazartinib (EGF816, NVS-816)] | 1.4
11 | COc1cc(OC)cc(N(CCNC(C)C)c2ccc3ncc(-c4cnn(C)c4)nc3c2)c1 | 0.16
12 | O=C1c2ccc(Nc3ccc(F)cc3F)cc2CCc2ccc(OC[C@H](O)CO)cc21 [Skepinone-L] | 1.14
13 | O=C1CCc2c(Oc3ccc4c(c3)[C@@H]3[C@H](O4)[C@H]3c3nc4cc(C(F)(F)F)ccc4[nH]3)ccnc2N1 [Lifirafenib (BGB-283)] | 2.3
